Test results reported in ChEMBL document CHEMBL3988442, “University of Dundee, Small-Polar-MMV Screening Library” (2021).
For some of these results: Entries with a potency or affinity are not part of this list.

Tests used:
Parameters in all cases: scale not given: direction of the effect not stated beside the values
[1] = biological target: Protein translocase subunit SecA (Escherichia coli (strain K12)) (UniProt P10408); assay: Assay to Identify E. coli SecA ATPase Inhibitors; assay type: functional; settings: 30 µM
Chain of Protein translocase subunit SecA (Escherichia coli (strain K12)) (P10408 whole entry): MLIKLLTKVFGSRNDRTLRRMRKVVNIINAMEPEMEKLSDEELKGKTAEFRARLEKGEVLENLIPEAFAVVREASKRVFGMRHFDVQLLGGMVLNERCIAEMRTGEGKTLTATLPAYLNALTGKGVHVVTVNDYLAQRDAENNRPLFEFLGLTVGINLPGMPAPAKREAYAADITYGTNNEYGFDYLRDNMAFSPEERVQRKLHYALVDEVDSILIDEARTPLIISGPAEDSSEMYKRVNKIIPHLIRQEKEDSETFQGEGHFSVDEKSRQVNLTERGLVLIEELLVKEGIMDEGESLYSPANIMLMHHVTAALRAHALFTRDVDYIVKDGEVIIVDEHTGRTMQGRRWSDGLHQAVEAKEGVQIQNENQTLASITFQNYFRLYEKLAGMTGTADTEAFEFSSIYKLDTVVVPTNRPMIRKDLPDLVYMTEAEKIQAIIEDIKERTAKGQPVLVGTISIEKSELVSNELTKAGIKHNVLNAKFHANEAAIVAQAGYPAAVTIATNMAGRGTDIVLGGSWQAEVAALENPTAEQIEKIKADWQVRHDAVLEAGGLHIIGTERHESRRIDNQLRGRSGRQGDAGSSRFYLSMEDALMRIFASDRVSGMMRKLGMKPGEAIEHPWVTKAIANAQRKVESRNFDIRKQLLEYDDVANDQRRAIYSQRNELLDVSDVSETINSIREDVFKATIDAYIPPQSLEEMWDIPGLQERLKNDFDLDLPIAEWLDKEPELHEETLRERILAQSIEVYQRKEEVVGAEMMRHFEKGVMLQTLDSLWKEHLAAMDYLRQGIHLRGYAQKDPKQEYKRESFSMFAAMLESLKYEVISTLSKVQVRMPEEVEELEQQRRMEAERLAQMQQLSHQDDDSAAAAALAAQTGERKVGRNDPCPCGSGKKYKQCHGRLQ

[2] = biological target: T1, Ubiquitin-activating enzyme e1, putative (Leishmania donovani (strain BPK282A1)) (UniProt E9BSI1); assay: Leishmania donovani Ubiquitin Activating Enzyme (LdE1); assay type: functional; settings: 30 µM
T1 sequence (whole entry): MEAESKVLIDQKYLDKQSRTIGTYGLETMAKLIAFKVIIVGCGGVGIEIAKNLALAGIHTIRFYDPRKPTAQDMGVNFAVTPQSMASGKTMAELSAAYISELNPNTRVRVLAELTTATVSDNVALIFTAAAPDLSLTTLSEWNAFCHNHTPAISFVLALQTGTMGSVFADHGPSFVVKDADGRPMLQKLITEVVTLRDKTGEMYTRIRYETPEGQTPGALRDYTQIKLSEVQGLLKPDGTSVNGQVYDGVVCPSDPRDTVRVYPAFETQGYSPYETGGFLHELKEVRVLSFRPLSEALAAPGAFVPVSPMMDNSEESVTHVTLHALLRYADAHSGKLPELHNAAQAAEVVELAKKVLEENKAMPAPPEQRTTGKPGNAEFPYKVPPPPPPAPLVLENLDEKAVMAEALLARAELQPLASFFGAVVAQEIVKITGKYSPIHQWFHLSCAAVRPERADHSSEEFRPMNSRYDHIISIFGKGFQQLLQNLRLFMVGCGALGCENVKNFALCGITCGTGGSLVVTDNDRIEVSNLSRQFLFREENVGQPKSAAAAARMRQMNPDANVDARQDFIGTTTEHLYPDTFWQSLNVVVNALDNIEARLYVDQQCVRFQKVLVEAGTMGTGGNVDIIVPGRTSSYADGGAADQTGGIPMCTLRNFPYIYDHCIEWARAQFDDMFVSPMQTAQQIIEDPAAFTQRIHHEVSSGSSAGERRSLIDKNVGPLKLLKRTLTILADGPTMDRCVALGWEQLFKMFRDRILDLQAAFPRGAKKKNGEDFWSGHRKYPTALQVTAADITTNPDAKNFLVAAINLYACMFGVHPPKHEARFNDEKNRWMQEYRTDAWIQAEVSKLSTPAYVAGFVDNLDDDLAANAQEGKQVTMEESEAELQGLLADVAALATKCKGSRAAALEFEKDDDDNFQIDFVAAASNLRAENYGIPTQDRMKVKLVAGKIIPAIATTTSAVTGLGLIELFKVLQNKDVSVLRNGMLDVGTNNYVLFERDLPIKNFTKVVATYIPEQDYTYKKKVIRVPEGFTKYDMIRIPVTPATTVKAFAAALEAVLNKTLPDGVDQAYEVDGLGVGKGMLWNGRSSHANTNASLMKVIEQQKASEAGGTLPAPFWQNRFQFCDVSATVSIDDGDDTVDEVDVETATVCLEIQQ

[3] = biological target: AMP-activated protein kinase, AMPK (Homo sapiens) (UniProt P54646+O43741+P54619+Q9UGJ0+Q9Y478+Q13131+Q9UGI9); assay: AMP-dependent Kinase enzyme assay. An in vitro enzyme assay that detects ADP turnover that is directly proportional to AMPK activity. This uses naive AMPK that is activated during the assay with MK-8722; assay type: functional; settings: 30 µM
[4] = biological target: Sialic acid-binding Ig-like lectin 9 (Homo sapiens) (UniProt Q9Y336); assay: Hs-Siglec9 ALPHAscreen SOP 20170721; settings: 10 µM
Chain of Sialic acid-binding Ig-like lectin 9 (Homo sapiens) (Q9Y336 whole entry): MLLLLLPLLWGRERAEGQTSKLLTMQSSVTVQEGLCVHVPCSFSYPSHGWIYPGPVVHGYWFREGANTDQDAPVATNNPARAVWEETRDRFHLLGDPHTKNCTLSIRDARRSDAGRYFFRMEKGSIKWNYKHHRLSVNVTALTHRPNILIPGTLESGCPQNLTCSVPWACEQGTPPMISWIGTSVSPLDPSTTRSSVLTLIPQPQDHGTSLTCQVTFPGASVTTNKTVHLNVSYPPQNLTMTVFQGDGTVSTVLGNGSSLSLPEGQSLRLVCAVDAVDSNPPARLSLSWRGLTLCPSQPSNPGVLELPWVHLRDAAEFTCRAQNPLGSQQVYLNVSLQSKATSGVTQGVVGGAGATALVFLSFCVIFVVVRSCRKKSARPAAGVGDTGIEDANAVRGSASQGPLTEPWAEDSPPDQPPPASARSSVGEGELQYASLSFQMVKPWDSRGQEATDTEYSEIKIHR

[5] = tested on: Trypanosoma cruzi; assay: Trypanosoma cruzi phosphomannomutase and mannose-1-phosphate guanylyltransferase assay; assay type: functional; settings: 10 µM
[6] = biological target: T2, Arginase-2, mitochondrial (Homo sapiens) (UniProt P78540); assay: in vitro enzyme assay to detect the production of urea directly proportional to the activity of Arginase II; assay type: functional; settings: 33.3 µM; further: in the data most compounds retested in dose-response had high values
T2 sequence (whole entry): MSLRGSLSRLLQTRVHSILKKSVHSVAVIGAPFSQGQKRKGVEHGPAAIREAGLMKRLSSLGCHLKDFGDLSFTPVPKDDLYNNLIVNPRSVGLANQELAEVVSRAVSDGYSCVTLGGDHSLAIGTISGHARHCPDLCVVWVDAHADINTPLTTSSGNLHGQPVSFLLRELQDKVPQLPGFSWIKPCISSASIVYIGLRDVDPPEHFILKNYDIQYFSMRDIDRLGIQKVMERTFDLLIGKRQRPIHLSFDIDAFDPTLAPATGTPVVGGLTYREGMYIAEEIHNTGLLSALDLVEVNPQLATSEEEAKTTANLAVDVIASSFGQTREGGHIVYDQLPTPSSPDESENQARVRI

[7] = biological target: T3, Proteasome subunit beta (Trypanosoma cruzi) (UniProt O96673); assay: Trypanosoma cruzi proteasome chymotrypsin-like activity (TcProtChymo) assay.; further: in the data most compounds retested in dose-response had high values; assay type: functional; settings: 9.37 µM
T3 sequence (whole entry): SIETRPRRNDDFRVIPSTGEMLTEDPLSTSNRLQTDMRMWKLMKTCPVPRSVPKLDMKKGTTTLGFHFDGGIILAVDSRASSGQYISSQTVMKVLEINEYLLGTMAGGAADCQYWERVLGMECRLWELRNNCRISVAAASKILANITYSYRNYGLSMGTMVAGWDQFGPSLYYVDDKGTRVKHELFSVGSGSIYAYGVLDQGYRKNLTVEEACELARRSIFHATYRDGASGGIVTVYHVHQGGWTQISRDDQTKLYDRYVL

[8] = species on record: Homo sapiens; assay: To identify inhibition of the IFN signalling (Jak-Stat) pathway via expression of an eGFP reporter gene under the control of an IFN-stimulated response element (ISRE) containing MxA promoter.; assay type: functional; settings: 30 µM
[9] = biological target: T4, Tyrosyl-tRNA synthetase, putative (Trypanosoma cruzi (strain CL Brener)) (UniProt Q4DSP6); assay: Trypanosoma cruzi tyrosyl tRNA synthetase (TcYRS) _High Tyrosine SOP; assay type: functional; settings: 30 µM; further: in the data most compounds retested in dose-response had high values
T4 sequence (whole entry): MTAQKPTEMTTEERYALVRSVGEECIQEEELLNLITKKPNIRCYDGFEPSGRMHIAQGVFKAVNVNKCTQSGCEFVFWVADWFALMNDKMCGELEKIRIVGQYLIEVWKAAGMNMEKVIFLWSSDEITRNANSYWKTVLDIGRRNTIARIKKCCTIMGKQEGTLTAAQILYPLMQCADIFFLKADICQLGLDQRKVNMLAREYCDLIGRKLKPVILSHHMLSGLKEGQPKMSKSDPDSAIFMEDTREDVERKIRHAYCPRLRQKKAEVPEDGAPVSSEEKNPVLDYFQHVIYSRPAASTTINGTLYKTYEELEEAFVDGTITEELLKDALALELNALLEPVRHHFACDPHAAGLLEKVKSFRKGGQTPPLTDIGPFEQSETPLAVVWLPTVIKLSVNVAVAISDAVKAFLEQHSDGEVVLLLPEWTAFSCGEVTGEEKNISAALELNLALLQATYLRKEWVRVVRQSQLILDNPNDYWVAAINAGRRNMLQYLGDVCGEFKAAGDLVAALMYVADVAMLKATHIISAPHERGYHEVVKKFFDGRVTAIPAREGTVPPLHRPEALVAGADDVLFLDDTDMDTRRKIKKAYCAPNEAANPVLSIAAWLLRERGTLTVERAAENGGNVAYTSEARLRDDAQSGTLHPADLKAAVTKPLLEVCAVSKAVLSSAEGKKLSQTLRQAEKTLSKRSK

[10] = biological target: T4, Tyrosyl-tRNA synthetase, putative (Trypanosoma cruzi (strain CL Brener)); assay: Trypanosoma cruzi tyrosyl tRNA synthetase (TcYRS) SOP; assay type: functional; settings: 30 µM
[11] = biological target: Chromo domain-containing protein 1 (Saccharomyces cerevisiae (strain ATCC 204508 / S288c) (Baker's yeast)) (UniProt P32657); assay: ScCHD-1 Enzyme Inhibition Assay; assay type: functional; settings: 30 µM; further: in the data most compounds retested in dose-response had high values
Chain of Chromo domain-containing protein 1 (Saccharomyces cerevisiae (strain ATCC 204508 / S288c) (Baker's yeast)) (P32657 whole entry, the tested form may be a part): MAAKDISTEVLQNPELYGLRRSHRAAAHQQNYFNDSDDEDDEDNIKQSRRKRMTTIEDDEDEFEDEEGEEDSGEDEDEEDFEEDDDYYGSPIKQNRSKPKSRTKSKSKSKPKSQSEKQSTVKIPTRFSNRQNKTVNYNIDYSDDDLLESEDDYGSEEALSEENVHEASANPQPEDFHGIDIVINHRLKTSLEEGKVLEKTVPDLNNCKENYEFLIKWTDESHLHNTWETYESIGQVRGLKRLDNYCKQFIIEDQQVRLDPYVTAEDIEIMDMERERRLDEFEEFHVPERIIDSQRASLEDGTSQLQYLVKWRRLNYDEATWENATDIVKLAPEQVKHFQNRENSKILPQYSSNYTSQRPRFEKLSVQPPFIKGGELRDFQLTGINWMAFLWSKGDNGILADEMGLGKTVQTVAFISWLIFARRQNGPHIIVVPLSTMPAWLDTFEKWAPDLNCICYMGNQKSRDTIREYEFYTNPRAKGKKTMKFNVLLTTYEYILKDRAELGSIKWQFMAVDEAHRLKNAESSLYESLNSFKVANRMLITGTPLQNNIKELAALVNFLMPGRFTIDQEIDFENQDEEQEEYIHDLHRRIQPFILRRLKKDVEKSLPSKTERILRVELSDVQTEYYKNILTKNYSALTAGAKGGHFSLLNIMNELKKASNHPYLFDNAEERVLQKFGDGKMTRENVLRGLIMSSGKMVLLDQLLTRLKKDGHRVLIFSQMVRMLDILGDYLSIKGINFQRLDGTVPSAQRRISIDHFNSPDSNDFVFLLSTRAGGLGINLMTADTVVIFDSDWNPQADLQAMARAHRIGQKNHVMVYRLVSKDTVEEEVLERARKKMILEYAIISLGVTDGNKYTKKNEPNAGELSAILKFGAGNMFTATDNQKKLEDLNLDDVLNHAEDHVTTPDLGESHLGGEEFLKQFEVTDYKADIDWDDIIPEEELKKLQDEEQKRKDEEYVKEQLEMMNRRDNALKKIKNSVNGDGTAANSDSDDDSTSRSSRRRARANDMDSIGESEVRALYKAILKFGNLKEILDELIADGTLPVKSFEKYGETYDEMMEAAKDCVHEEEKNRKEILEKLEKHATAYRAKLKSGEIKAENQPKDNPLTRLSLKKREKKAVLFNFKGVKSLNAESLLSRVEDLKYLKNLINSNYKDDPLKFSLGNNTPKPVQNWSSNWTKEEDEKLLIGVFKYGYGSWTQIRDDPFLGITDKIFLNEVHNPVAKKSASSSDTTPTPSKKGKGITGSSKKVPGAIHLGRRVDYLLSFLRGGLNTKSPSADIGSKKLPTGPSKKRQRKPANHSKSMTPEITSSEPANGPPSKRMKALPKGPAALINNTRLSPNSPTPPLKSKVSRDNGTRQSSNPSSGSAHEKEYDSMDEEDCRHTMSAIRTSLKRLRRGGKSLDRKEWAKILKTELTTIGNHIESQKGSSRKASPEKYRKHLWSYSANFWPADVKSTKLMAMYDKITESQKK

Structure (SMILES)	Percent Effect [1]	Percent Effect [2]	Percent Effect [3]	Percent Effect [4]	Percent Effect [5]	Percent Effect [6]	Percent Effect [7]	Percent Effect [8]	Percent Effect [9]	Percent Effect [10]	Percent Effect [11]
O=C(c1cccc(CN2CCCC2)c1)N1CCCC(n2cncn2)C1 (stereo not drawn)	-4.8%	21.6%	-12.1%	-3.07%	-0.849%	-10%	16.2%	23.3%	6.4%	16.1%	-2.99%
c1ccc(-c2noc(CN3CCC(c4ccn[nH]4)CC3)n2)cc1	1.64%	-8.11%	-9.82%	9.87%	3.09%	26.2%	21.9%	-10.4%	4.76%	14.6%	-1.3%
CCC(C)c1noc(C2CCN(C(=O)c3cccnc3)CC2)n1 (stereo not drawn)	-3.05%	7.79%	0.731%	6.36%	-0.0983%	-9.65%	14.8%	-14.3%	5.38%	11.1%	-2.94%
COCc1ncn2c1CN(C(=O)C1CC=CC1)CC2	-10.3%	2.7%	-2.21%	-3.27%	-2.64%	-1.74%	3.69%	2.37%	6.45%	11.1%	0.611%
CC(NC(=O)C1=NN(C)C(=O)CC1)c1ccc(F)cc1F (stereo not drawn)	-1.15%	16.4%	16.9%	10.9%	4.11%	-4.09%	20.4%	14.5%	5.38%	15%	-6.12%
CCCc1nc(CN2CCCC(Cn3cncn3)C2)no1 (stereo not drawn)	-6.43%	-1.27%	0.957%	-0.585%	0.718%	0.215%	2.06%	4.36%	5.21%	15.2%	-25.2%
CCCN1C(=O)CC(N2CCN(c3ccc(F)cc3)CC2)C1=O (stereo not drawn)	-0.321%	13.2%	5.3%	-9.41%	-3.99%	-7.1%	11.6%	11.5%	0%	7.79%	-5.52%
CCOc1cc(C)nc(N2CCN(C(=O)CC)CC2)n1	-4.4%	5.41%	144%	10.3%	0.836%	0.924%	-14.4%	17.8%	6.93%	6.1%	7.75%
Cc1cnc(CN(C)C2CCN(CC(=O)N(C)c3nccs3)C2)o1 (stereo not drawn)	2.75%	17.7%	3.25%	-2.38%	-8.4%	0.76%	13.2%	40.8%	1.48%	-3.8%	-6.37%
O=C(CC1CC1)N1CCC2(CC1)CN(c1ncccn1)CCO2	-2.48%	2.67%	5.17%	6.83%	-6.89%	-5.83%	5.9%	9.78%	-5.32%	-1.28%	-7.95%
CCn1ccnc1CN1CCN(CC(=O)NC(=O)NC2CC2)CC1	-0.559%	13.2%	1.1%	4.6%	3.95%	0%	16.5%	-2.49%	8.33%	19.5%	-6.48%
Cc1nn(CC(=O)N2CCCC2Cn2cccn2)c(C)c1Cl (stereo not drawn)	-7.11%	21.6%	0.532%	8.29%	5.86%	36.2%	22.9%	21.4%	9.9%	20.7%	-6.56%
CC(O)CN1CCN(C(=O)c2ccn(-c3cccc(Cl)c3)n2)CC1 (stereo not drawn)	-5.56%	-2.6%	12.7%	-7.86%	-6.93%	1.07%	1.18%	26.4%	-1.94%	-9.76%	-1.68%
Cc1cc(C)nc(NC(=O)C(C)Oc2ccc3c(c2)OCO3)n1 (stereo not drawn)	-1.24%	5.2%	-2.31%	4.95%	5.21%	0%	19.6%	5.23%	8.6%	18.5%	-2.76%
CCS(=O)(=O)N(C)c1ccc(C(=O)N2CCCC(C)C2)cc1 (stereo not drawn)	-2.45%	4.17%	-4.69%	15.7%	3.4%	0.883%	0.351%	4.06%	-1.05%	5.13%	-1.93%
CCN1CCN(C(=O)CCc2c(C)noc2Cl)CC1	-4.13%	10.5%	-2.91%	-3.24%	-9.24%	4.32%	5.16%	-6.25%	3.45%	6.17%	-1.51%
CCCN1CCN(C(=O)c2scnc2C)CC1	-7.16%	10.5%	0.673%	9.57%	2.82%	0%	9.3%	-10.2%	1.06%	10.4%	-4.16%
c1ccc2sc(CN3CCOC(Cn4cncn4)C3)nc2c1 (stereo not drawn)	-1.57%	-8.11%	-9.39%	-1.81%	-6.51%	0.401%	-4.68%	42.5%	1.48%	-6.17%	4.42%
Cc1ccccc1CC1(CO)CCCN(c2ncccc2C#N)C1 (stereo not drawn)	-2.63%	0%	3.1%	0.621%	-5.21%	1.43%	17.1%	27.8%	3.7%	7.32%	-1.78%
COc1cc(C)nc(N2CCN(C(=O)c3ccccc3C)CC2)n1	-6.89%	2.7%	-5.76%	17.5%	8.4%	-13.2%	1.8%	9.59%	5.42%	18.5%	-18.4%
Cc1ccccc1C1(CNC(=O)NCCc2nnc3n2CCC3)CC1	-1.76%	-5.26%	-101%	5.17%	-3.41%	-2.37%	7.19%	-19.3%	0%	-2.6%	-0.461%
CN1CCCN(C(=O)NCc2csc(Br)c2)CC1	-5.63%	10.8%	-0.581%	13.3%	0.0929%	3.88%	3.05%	15.4%	6.93%	18.3%	-0.533%
Cc1cnn(CC2CN(c3ncnc4ccsc34)CCO2)c1 (stereo not drawn)	-2.74%	2.7%	4.84%	-10%	6.05%	-2.5%	19.7%	75.7%	11.9%	15.8%	-0.587%
